In the library only some 3.2% were active in any assay of this set; here they are far more common.
Tau ThT inhib: inhibitors of human tau fibril formation, thioflavin T binding; P10636; recombinant tau K18 P301L, heparin-induced fibrillization, ThT fluorescence; Potency, µM (titrated, usually from 57.4 µM), for inactives: top-dose activity, negative = inhibition, usual class: inhibitors; actives 2.1% (n = 270,000); further: potency means the concentration at half of the fitted maximal effect; on the % scale 0 is the no-effect control and ±100 the full control effect; nearly all actives have a fitted effect of over 55% in size
Target sequence (P10636 561-689 P618L limits assumed): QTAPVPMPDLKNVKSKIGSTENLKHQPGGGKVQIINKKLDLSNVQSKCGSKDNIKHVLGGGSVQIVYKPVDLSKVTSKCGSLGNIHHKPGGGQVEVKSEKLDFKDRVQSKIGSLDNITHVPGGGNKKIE
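Fibril formation assay: tau K18 P301L at 15 uM with trace Alexa 594 label, heparin inducer 20 uM, pH 7 sodium acetate buffer, 37 C for 6 hr; endpoint ThT signal.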
Lamin A splicing: modulators of lamin A splicing. Potency, µM (highest dose often 46.1 µM), for inactives: top-dose ratio change, negative = inhibition, hits mostly inhibitors. HeLa LMNA splicing GFP/RFP minigene ratio, 48 h. actives 0.01% (n = 200,000); active means well fitted inhibition curve with a large enough effect in the signal ratio, with a control signal flat, not every such curve was filed as active; inconclusive means small, poorly fitted or top-dose-only effect, or effect the other way, or a change in a side signal; the % refers to the signal ratio; further: potency means the concentration at half of the fitted maximal effect; on the % scale 0 is the no-effect control and ±100 the full control effect
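S3 HeLa cells stably expressing lamin A-EGFP splicing minigene plus DsRed2, 600 cells/well, 48 h compound exposure at 37C. Laser-scanning cytometry; analysed as GFP (500-530 nm)/RFP (575-640 nm) total intensity ratio; 0.5% DMSO vehicle.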
CBFb RUNX1 block: inhibitors of human CBF-beta and RUNX1 interaction; Potency, µM (doses to about 59.8 µM), without a hit: at the highest dose activity, negative = inhibition, usual class: inhibitors; Q01196+Q13951; AID 1477; 230,000 tested, under 10 active; AlphaScreen CBFb-His/RUNX1-biotin binding, biochemical; further: % of control where 0% means no effect
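CBFb-His/RUNX1-biotin, 30 nM each, preincubated 20 min RT; compound 15 min RT; Ni + streptavidin beads 50 ng each, 90 min RT; AlphaScreen read.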
JMJD2E inh: inhibitors of human JMJD2E histone demethylase | Potency, µM (doses to about 57.1 µM), without a hit: top-dose activity change, negative = inhibition, usual class: inhibitors | JMJD2E catalytic domain, FDH-coupled NADH fluorescence (FDH is formaldehyde dehydrogenase) | actives 1.6% (n = 230,000); active means well fitted inhibition curve with a large enough effect, not every such curve was filed as active; inconclusive means small, poorly fitted or top-dose-only effect, or another doubt; inactive means no such curve, though single readings can be large or run the other way;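 further: potency means the concentration at half of the fitted maximal effect; 0% = wells with enzyme and -100% = buffer wells without enzyme; nearly all actives have a fitted effect of over 50% in size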
Target sequence (B2RXH2 1-337 limits assumed): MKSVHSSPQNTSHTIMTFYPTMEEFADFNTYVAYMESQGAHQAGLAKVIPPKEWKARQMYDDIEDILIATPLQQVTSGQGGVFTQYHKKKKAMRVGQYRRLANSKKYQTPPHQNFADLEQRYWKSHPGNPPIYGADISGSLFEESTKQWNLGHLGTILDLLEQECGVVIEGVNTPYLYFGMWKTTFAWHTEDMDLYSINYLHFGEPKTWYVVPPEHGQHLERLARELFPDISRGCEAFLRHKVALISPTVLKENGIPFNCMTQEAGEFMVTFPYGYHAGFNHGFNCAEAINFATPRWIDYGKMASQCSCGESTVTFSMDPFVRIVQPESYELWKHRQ
Tau fluor cs: counter-screen for tau fibril formation inhibitors; tau K18 P301L (four-repeat tau fragment) Alexa594 fluorescence, heparin fibrillization; Potency, µM (titrated, usually from 57.7 µM), for inactives: top-dose activity change, negative = decrease; actives 0.93% (n = 280,000); AID 1463; further: potency means the concentration at half of the fitted maximal effect; on the % scale 0 is the no-effect control and ±100 the full control effect; nearly all actives have a fitted effect of over 55% in size
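Human K18 P301L tau (15 uM unlabeled plus 0.24 uM Alexa 594-labeled, final) in 100 mM sodium acetate pH 7 was mixed with compound and 20 uM heparin and incubated 6 hr at 37 C.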
Tau FP inhib: tau fibrillization inhibition (FP) | Potency, µM (doses to about 57.7 µM), for inactives: top-dose activity, negative = inhibition, hits mostly inhibitors | K18 P301L tau heparin fibrillization, Alexa594 FP, 6 h | actives 0.39% (n = 280,000); further: potency means the concentration at half of the fitted maximal effect; on the % scale 0 is the no-effect control and ±100 the full control effect; nearly all actives have a fitted effect of over 55% in size
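Quantitative HTS format: compounds meet 15 uM recombinant K18 P301L tau and Alexa 594-tau tracer in 100 mM sodium acetate pH 7; 20 uM heparin triggers fibrillization at 37 C over 6 hr; FP gives the signal.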
The depositor's hits bear a star; [ ] = another dose, or the depositor's remark. Unless noted, the call rests on the fitted dose curve; in most records, active means well fitted curve in the direction sought with a large enough effect; inconclusive means small, poorly fitted or top-dose-only effect, or another doubt; inactive means no such curve, though single readings can be large; an effect the other way counts as inactive or inconclusive.

Results for CC(C)(CNC(=O)c1ccc([N+](=O)[O-])c(Cl)c1)CNC(=O)c1ccc([N+](=O)[O-])c(Cl)c1 ?
Tau ThT inhib: inconclusive; Lamin A splicing: inconclusive; CBFb RUNX1 block: -1%; JMJD2E inh: 0%; Tau fluor cs: 13µM*[quencher]; Tau FP inhib: -2%

Results for Cc1nc2c(C(=O)NCCc3ccc(Cl)cc3)c[nH]n2c(=O)c1Cc1ccc(Cl)cc1 ?
Tau ThT inhib: 28µM*; Tau fluor cs: inconclusive; Tau FP inhib: -12%

What do the screens show for `Cc1[nH]nc2c1C(c1ccco1)C(C#N)=C(N)O2` (stereo unspecified)?
Tau ThT inhib: -8%; Lamin A splicing: -23%[46 µM]; CBFb RUNX1 block: 11%; JMJD2E inh: -2%; Tau fluor cs: -1%; Tau FP inhib: 6%

Results for CCc1ccc(-c2[nH]c3c(c2-c2sc(C)c(C(=O)OC)c2O)c(=O)[nH]c(=O)n3C)cc1 ?
Tau ThT inhib: -16%; Lamin A splicing: inconclusive; Tau fluor cs: inconclusive; Tau FP inhib: 10%

What do the screens show for `CCOC(=O)c1ccc(CC(=O)c2oc3cc(O)ccc3c2C)o1`?
Tau ThT inhib: inconclusive; Lamin A splicing: 5%; CBFb RUNX1 block: -4%; JMJD2E inh: inconclusive; Tau fluor cs: inconclusive; Tau FP inhib: 2%

What do the screens show for `COC(=O)c1ccc2c(c1O)C(=O)c1ccccc1C2=O`?
Tau ThT inhib: 5.6µM*; Lamin A splicing: -6%; CBFb RUNX1 block: -22%; JMJD2E inh: 8%; Tau fluor cs: inconclusive; Tau FP inhib: -3%

What do the screens show for `Cc1cc(C(=O)N/N=C/c2cc(Cl)cc([N+](=O)[O-])c2O)n[nH]1`?
Tau ThT inhib: 13µM*; CBFb RUNX1 block: inconclusive; JMJD2E inh: 18µM*; Tau fluor cs: inconclusive; Tau FP inhib: -11%

How did O=S(=O)(Nc1ccc(Cl)cc1)c1ccc(NS(=O)(=O)c2ccc3c(c2)OCCO3)cc1 do in these assays?
Tau ThT inhib: 14%; Tau fluor cs: inconclusive; Tau FP inhib: 14µM*

Results for CC(C)C(=O)N1CCN(c2ccc(NC(=O)c3ccc([N+](=O)[O-])o3)cc2)CC1 ?
Tau ThT inhib: 5µM*; CBFb RUNX1 block: 18%; JMJD2E inh: inconclusive; Tau fluor cs: inconclusive; Tau FP inhib: -6%

What do the screens show for `COc1cc2cccc(OC)c(=O)c2c(O)c1OC`?
Tau ThT inhib: inconclusive; Lamin A splicing: -13%; CBFb RUNX1 block: 1%; JMJD2E inh: -3%; Tau fluor cs: -3%; Tau FP inhib: 7%

What do the screens show for `COc1ccc(C(c2c(C)n(C)n(-c3ccccc3)c2=O)c2c(C)n(C)n(-c3ccccc3)c2=O)cc1O`?
Tau ThT inhib: 14%; CBFb RUNX1 block: -8%; JMJD2E inh: -6%; Tau fluor cs: 13%; Tau FP inhib: -1%

How did O=C(Nc1ccc(Cl)cc1Cl)NC1CCN(S(=O)(=O)c2ccc(F)cc2)CC1 do in these assays?
CBFb RUNX1 block: 19%; JMJD2E inh: -6%; Tau fluor cs: inconclusive; Tau FP inhib: 25µM*

What do the screens show for `Fc1ccc(-c2cc(-c3cccs3)cc(-c3ccccc3)n2)cc1`?
Tau ThT inhib: -12%; CBFb RUNX1 block: 5%; JMJD2E inh: inconclusive; Tau fluor cs: -26%; Tau FP inhib: inconclusive

How did Cc1cccc(-n2ncc3c(Nc4ccc(C)c(Cl)c4)ncnc32)c1 do in these assays?
Tau ThT inhib: 11%; Lamin A splicing: -10%[46 µM]; Tau fluor cs: inconclusive; Tau FP inhib: 8.9µM*

What do the screens show for `CCc1ccc2[nH]c(=O)c(C(c3nnnn3CCOC)N3CCN(c4ccccc4F)CC3)cc2c1` (stereo unspecified)?
Tau ThT inhib: 18µM*; Lamin A splicing: inconclusive; CBFb RUNX1 block: -3%; JMJD2E inh: inconclusive; Tau fluor cs: -24%; Tau FP inhib: inconclusive

Results for COc1cc(/C=N/NC(=S)Nc2cccc(C(=O)O)c2)ccc1O ?
Tau ThT inhib: inconclusive; Lamin A splicing: -13%; CBFb RUNX1 block: -14%; JMJD2E inh: inconclusive; Tau fluor cs: -6%; Tau FP inhib: 7%

What do the screens show for `CCc1ccc(/C=C(/C#N)c2nc(-c3ccc(C)cc3)cs2)cc1`?
Tau ThT inhib: inconclusive; Tau fluor cs: inconclusive; Tau FP inhib: -7%

How did COc1cc(CNc2ccc(O)cc2)cc(Br)c1OCc1ccccc1 do in these assays?
Tau ThT inhib: 25µM*; CBFb RUNX1 block: -21%; JMJD2E inh: inconclusive; Tau fluor cs: 13µM*[quencher]; Tau FP inhib: inconclusive

What do the screens show for `COc1ccc2c(c1)C(=O)[C@H](OC(=O)N[C@H]1CCCc3ccccc31)[C@@H](c1ccc(OC)c(Br)c1)O2`?
Tau ThT inhib: 1%; CBFb RUNX1 block: -10%; JMJD2E inh: inconclusive; Tau fluor cs: -2%; Tau FP inhib: -1%

Results for O=C(N/N=C/c1ccc(O)c(O)c1)c1cccc(S(=O)(=O)N2CCCCC2)c1 ?
Tau ThT inhib: -15%; Lamin A splicing: inconclusive; CBFb RUNX1 block: -15%; JMJD2E inh: 16µM*; Tau fluor cs: -19%; Tau FP inhib: 4%

How did O=C(/C=C/c1ccccc1)Nc1ncn[nH]1 do in these assays?
Tau ThT inhib: 10µM*; Lamin A splicing: inconclusive; CBFb RUNX1 block: -5%; JMJD2E inh: -9%; Tau fluor cs: -19%; Tau FP inhib: inconclusive

What do the screens show for `COc1ccc(-c2n[nH]c3c2cnc2cc(OC)c(OC)cc23)cc1`?
Tau ThT inhib: -15%; Lamin A splicing: 10%[46 µM]; Tau fluor cs: -10%; Tau FP inhib: -3%

How did CCC(=O)N1c2ccccc2CC1C(=O)NCCc1cc(OC)c(OC)c(OC)c1 (stereo unspecified) do in these assays?
Tau ThT inhib: -4%; Lamin A splicing: -2%[46 µM]; Tau fluor cs: 0%; Tau FP inhib: 3%

How did CCOC(=O)c1ccc(NC(=S)NCCc2ccccc2)cc1 do in these assays?
Tau ThT inhib: inconclusive; Lamin A splicing: 17%; CBFb RUNX1 block: 8%; JMJD2E inh: -28%; Tau fluor cs: inconclusive; Tau FP inhib: 2%

How did O=C1CC(SC(=Nc2ccccc2)Nc2ccccc2)C(=O)N1c1ccc(Cl)c(Cl)c1 (stereo unspecified) do in these assays?
Tau ThT inhib: 11%; Lamin A splicing: inconclusive; CBFb RUNX1 block: -10%; JMJD2E inh: -10%; Tau fluor cs: inconclusive; Tau FP inhib: 7.9µM*

What do the screens show for `CC(O)CNc1nc2sc3c(c2c(=O)n1Cc1ccco1)CCCCC3` (stereo unspecified)?
Tau ThT inhib: inconclusive; CBFb RUNX1 block: -3%; JMJD2E inh: -19%; Tau fluor cs: inconclusive; Tau FP inhib: inconclusive

What do the screens show for `COc1ccc(/C=C/C(=O)Nc2ccc3nc(N4CCC(C)CC4)cc(C)c3c2)cc1OC`?
Tau ThT inhib: 3.5µM*; Tau fluor cs: 3.5µM*[quencher]; Tau FP inhib: 13%

How did COc1cccc(NC(=O)Nc2ccc3c(c2)N(C)C(=O)CS3)c1 do in these assays?
Tau ThT inhib: inconclusive; Lamin A splicing: -6%; CBFb RUNX1 block: -7%; JMJD2E inh: 2%; Tau fluor cs: 14µM*[quencher]; Tau FP inhib: 2%

Screening data deposited in PubChem by National Center for Advancing Translational Sciences (NCATS).
